# Source: ChEMBL document CHEMBL2218924, “A broad activity screen in support of a chemogenomic map for kinase signalling research and drug discovery” (Biochem J, 2013)
# Key:
# [1] = target: MAP kinase-activated protein kinase 2 (Homo sapiens) (UniProt P49137); conditions: at 10 µM
# [2] = target: MAP kinase-activated protein kinase 3 (Homo sapiens) (UniProt Q16644); conditions: at 10 µM
# [3] = target: Serine/threonine-protein kinase MARK1 (Homo sapiens) (UniProt Q9P0L2); conditions: at 1 µM
# [4] = target: Serine/threonine-protein kinase MARK1 (Homo sapiens) (UniProt Q9P0L2); conditions: at 10 µM
# [5] = target: Dual specificity mitogen-activated protein kinase kinase 1 (Homo sapiens) (UniProt Q02750); conditions: at 1 µM
# Chain of Dual specificity mitogen-activated protein kinase kinase 1 (Homo sapiens) (Q02750 whole entry): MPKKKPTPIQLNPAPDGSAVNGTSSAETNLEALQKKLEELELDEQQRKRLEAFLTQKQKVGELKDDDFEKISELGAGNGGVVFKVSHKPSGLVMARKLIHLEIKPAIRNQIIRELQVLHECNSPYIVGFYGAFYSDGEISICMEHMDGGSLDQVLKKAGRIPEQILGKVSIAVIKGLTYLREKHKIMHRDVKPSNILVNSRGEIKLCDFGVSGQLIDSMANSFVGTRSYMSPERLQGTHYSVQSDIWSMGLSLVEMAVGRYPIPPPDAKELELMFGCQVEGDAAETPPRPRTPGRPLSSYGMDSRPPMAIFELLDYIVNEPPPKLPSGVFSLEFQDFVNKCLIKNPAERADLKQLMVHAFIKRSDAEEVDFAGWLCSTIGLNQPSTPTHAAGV
# [6] = target: Dual specificity mitogen-activated protein kinase kinase 1 (Homo sapiens) (UniProt Q02750); conditions: at 10 µM
# [7] = target: Misshapen-like kinase 1 (Homo sapiens) (UniProt Q8N4C8); conditions: at 1 µM
# Chain of Misshapen-like kinase 1 (Homo sapiens) (Q8N4C8 whole entry, looked up): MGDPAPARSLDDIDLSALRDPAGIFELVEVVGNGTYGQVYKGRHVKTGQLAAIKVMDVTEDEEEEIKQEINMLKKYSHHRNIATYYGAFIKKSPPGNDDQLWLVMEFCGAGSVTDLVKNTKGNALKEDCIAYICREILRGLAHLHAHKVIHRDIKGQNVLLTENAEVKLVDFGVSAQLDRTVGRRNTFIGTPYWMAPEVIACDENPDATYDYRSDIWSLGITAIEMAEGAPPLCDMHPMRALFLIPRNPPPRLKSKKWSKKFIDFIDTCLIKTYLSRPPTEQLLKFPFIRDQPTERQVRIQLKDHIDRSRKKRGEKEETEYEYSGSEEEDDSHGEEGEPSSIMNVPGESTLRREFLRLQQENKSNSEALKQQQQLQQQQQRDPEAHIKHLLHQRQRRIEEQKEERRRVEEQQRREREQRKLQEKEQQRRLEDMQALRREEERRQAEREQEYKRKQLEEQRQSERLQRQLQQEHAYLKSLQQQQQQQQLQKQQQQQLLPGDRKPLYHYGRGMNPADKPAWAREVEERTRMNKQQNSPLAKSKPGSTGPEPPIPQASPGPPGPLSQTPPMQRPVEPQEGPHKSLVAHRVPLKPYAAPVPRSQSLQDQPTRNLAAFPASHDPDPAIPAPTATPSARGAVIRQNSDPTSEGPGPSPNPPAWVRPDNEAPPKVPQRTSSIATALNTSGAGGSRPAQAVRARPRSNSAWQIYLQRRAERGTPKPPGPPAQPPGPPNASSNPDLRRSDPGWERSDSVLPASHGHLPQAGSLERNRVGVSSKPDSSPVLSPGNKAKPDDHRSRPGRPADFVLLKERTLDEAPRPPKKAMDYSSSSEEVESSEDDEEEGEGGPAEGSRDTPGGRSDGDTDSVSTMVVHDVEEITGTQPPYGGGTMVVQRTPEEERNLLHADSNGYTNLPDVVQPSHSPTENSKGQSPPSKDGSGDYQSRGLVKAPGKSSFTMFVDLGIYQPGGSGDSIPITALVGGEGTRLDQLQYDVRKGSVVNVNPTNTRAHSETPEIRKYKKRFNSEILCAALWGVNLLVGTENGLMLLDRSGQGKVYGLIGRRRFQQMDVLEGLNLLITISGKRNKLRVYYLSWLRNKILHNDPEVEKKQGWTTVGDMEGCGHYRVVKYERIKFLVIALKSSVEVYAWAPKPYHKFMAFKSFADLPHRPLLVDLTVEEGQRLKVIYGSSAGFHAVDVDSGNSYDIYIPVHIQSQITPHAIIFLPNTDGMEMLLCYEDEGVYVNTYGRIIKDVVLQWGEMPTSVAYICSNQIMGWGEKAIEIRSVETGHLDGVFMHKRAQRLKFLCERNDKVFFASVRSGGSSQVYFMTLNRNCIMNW
# [8] = target: Misshapen-like kinase 1 (Homo sapiens) (UniProt Q8N4C8); conditions: at 10 µM
# [9] = target: Maternal embryonic leucine zipper kinase (Homo sapiens) (UniProt Q14680); conditions: at 1 µM
# Chain of Maternal embryonic leucine zipper kinase (Homo sapiens) (Q14680 whole entry, looked up): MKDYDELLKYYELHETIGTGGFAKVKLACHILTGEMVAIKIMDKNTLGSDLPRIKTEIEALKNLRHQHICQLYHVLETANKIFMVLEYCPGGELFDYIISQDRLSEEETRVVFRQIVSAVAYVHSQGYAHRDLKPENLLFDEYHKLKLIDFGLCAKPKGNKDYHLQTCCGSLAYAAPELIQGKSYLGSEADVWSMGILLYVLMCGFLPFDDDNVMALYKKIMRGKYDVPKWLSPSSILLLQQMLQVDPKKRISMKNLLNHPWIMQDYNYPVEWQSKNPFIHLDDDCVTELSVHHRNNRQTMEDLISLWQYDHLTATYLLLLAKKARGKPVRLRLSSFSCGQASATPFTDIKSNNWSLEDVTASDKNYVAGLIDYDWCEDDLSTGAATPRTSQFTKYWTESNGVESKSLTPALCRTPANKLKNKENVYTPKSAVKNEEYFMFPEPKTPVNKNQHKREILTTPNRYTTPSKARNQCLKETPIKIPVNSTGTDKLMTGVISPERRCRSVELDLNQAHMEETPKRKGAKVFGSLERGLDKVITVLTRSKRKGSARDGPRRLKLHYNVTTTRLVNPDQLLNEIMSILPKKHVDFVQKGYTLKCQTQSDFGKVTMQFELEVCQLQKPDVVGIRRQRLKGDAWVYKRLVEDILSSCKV
# [10] = target: Maternal embryonic leucine zipper kinase (Homo sapiens) (UniProt Q14680); conditions: at 10 µM
# Chain of MAP kinase-activated protein kinase 2 (Homo sapiens) (P49137 whole entry, looked up): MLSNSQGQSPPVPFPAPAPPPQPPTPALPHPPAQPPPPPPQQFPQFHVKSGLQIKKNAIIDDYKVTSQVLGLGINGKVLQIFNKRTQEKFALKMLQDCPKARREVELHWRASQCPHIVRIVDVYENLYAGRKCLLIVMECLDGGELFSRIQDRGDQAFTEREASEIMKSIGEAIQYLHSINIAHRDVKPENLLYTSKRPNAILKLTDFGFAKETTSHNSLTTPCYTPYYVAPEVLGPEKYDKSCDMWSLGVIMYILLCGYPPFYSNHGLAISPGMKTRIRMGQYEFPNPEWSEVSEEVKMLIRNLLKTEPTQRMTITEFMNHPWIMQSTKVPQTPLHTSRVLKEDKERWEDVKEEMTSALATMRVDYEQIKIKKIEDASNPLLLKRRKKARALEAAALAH
# Chain of MAP kinase-activated protein kinase 3 (Homo sapiens) (Q16644 whole entry, looked up): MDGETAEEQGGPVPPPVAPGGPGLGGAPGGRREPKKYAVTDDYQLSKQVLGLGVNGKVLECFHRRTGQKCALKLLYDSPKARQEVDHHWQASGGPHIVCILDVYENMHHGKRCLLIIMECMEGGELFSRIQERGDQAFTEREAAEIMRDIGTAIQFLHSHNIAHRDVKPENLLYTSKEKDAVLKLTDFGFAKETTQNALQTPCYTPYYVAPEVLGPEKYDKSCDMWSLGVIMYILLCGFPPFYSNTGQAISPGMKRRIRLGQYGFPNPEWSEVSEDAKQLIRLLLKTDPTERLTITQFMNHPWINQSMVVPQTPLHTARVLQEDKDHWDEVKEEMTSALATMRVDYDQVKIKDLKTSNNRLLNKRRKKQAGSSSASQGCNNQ
# Chain of Serine/threonine-protein kinase MARK1 (Homo sapiens) (Q9P0L2 whole entry, looked up): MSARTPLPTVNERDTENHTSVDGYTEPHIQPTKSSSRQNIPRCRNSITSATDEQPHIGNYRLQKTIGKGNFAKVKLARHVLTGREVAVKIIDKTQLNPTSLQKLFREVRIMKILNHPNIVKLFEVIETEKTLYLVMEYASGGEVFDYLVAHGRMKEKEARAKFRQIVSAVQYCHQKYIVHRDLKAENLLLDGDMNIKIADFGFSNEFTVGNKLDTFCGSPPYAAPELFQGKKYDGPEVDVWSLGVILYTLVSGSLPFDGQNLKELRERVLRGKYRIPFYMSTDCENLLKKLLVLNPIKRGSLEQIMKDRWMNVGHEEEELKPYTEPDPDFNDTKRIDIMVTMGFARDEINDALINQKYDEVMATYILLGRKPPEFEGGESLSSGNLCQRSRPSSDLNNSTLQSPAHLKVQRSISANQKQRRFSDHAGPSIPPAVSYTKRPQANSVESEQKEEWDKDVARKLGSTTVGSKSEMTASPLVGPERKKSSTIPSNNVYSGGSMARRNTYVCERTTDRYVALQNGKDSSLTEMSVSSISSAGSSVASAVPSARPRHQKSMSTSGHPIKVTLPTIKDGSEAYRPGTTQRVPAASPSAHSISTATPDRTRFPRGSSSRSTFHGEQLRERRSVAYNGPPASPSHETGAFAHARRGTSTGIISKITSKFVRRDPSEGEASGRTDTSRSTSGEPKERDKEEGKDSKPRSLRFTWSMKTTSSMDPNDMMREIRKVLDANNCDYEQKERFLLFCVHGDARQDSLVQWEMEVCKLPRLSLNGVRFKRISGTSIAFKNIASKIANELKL
compound,measurement,setting,value
Cc1cc(C)c(/C=C2\C(=O)Nc3ccccc32)[nH]1,residual activity,[1],103%
same,residual activity,[2],101%
same,residual activity,[3],65%
same,residual activity,[4],20%
same,residual activity,[5],41%
same,residual activity,[6],31%
same,residual activity,[7],71%
same,residual activity,[8],58%
CCCCc1c(-c2ccc(OC)cc2)[nH]c2nccnc12,residual activity,[1],109%
same,residual activity,[2],109%
same,residual activity,[3],78%
same,residual activity,[4],76%
same,residual activity,[5],140%
same,residual activity,[6],112%
same,residual activity,[9],74%
same,residual activity,[10],75%
same,residual activity,[7],104%
NC(=O)Nc1sc(-c2ccc(F)cc2)cc1C(N)=O,residual activity,[1],83%
same,residual activity,[2],86%
same,residual activity,[3],57%
same,residual activity,[4],17%
same,residual activity,[5],44%
same,residual activity,[6],34%
same,residual activity,[9],72%
same,residual activity,[10],24%
same,residual activity,[7],81%
same,residual activity,[8],47%
O=C1C(Cl)=C(N2C(=O)CCC2=O)C(=O)c2ccccc21,residual activity,[1],87%
same,residual activity,[2],100%
same,residual activity,[3],82%
same,residual activity,[4],81%
same,residual activity,[6],67%
same,residual activity,[10],70%
O=C1Cc2c([nH]c3ccc([N+](=O)[O-])cc23)-c2ccccc2N1,residual activity,[1],50%
same,residual activity,[2],53%
same,residual activity,[3],34%
same,residual activity,[4],28%
same,residual activity,[5],103%
same,residual activity,[6],129%
same,residual activity,[9],81%
same,residual activity,[10],64%
same,residual activity,[7],60%
same,residual activity,[8],36%
O=C1NC(=O)c2c1c1c3ccccc3[nH]c1n1cncc21,residual activity,[1],89%
same,residual activity,[2],82%
same,residual activity,[3],25%
same,residual activity,[4],21%
same,residual activity,[5],59%
same,residual activity,[6],67%
same,residual activity,[9],27%
same,residual activity,[10],10%
same,residual activity,[7],77%
same,residual activity,[8],45%
Cn1c2ccccc2c2c3c(c4c5ccccc5n(CCC#N)c4c21)CNC3=O,residual activity,[2],77%
same,residual activity,[3],4%
same,residual activity,[4],5%
same,residual activity,[5],36%
same,residual activity,[6],34%
same,residual activity,[9],9%
same,residual activity,[10],4%
same,residual activity,[7],21%
same,residual activity,[8],16%
O=C(Nc1ccc(Cl)cc1)c1ccccc1NCc1ccncc1,residual activity,[9],75%
CCN1/C(=C/C(C)=O)Sc2ccc(OC)cc21,residual activity,[3],67%
same,residual activity,[4],65%
Nc1nccc(-c2c(-c3ccc(F)cc3)ncn2C2CCNCC2)n1,residual activity,[6],119%
same,residual activity,[9],71%
same,residual activity,[10],27%
O=C1Cc2c([nH]c3ccc(Br)cc23)-c2ccccc2N1,residual activity,[2],89%
same,residual activity,[3],51%
same,residual activity,[4],12%
same,residual activity,[6],82%
same,residual activity,[9],89%
same,residual activity,[10],68%
Fc1ccc(-c2nc3n(c2-c2ccncc2)CCS3)cc1,residual activity,[2],100%
same,residual activity,[9],89%
same,residual activity,[10],82%
same,residual activity,[7],96%
same,residual activity,[8],67%
CCOC(=O)c1c(C)[nH]c(/C=C2\C(=O)Nc3ccccc32)c1C,residual activity,[2],95%
same,residual activity,[3],89%
same,residual activity,[4],87%
same,residual activity,[9],77%
same,residual activity,[10],97%
same,residual activity,[7],86%
same,residual activity,[8],75%
N#C/C(=C1/Nc2ccccc2S1)c1ccnc(NCCc2cccnc2)n1,residual activity,[2],68%
same,residual activity,[9],74%
same,residual activity,[10],50%
same,residual activity,[7],96%
same,residual activity,[8],72%
Oc1cccc(-c2nc(N3CCOCC3)c3oc4ncccc4c3n2)c1,residual activity,[9],74%
same,residual activity,[10],88%
CC(C)(C)n1nc(Cc2cccc3ccccc23)c2c(N)ncnc21,residual activity,[2],90%
same,residual activity,[3],91%
same,residual activity,[4],80%
same,residual activity,[5],94%
same,residual activity,[6],63%
same,residual activity,[9],72%
same,residual activity,[10],30%
same,residual activity,[7],86%
same,residual activity,[8],26%
O=S(=O)(c1cccc2cnccc12)N1CCCNCC1,residual activity,[9],75%
same,residual activity,[10],16%
CCCCc1c(-c2ccc(O)cc2)[nH]c2nccnc12,residual activity,[3],74%
same,residual activity,[4],38%
same,residual activity,[9],76%
same,residual activity,[10],72%
same,residual activity,[7],97%
same,residual activity,[8],86%
CCN(CC)CCNC(=O)c1c(C)[nH]c(/C=C2\C(=O)Nc3ccc(Cl)cc32)c1C,residual activity,[3],14%
same,residual activity,[4],3%
same,residual activity,[5],21%
same,residual activity,[6],8%
same,residual activity,[9],8%
same,residual activity,[10],3%
same,residual activity,[7],9%
same,residual activity,[8],2%
O=S(=O)(NCCNC/C=C/c1ccc(Br)cc1)c1cccc2cnccc12,residual activity,[3],76%
same,residual activity,[4],37%
same,residual activity,[9],45%
same,residual activity,[10],9%
same,residual activity,[8],75%
CC(C)N(CCC(=O)c1ccc2ccccc2c1)Cc1ccccc1,residual activity,[3],73%
same,residual activity,[4],75%
same,residual activity,[9],75%
same,residual activity,[10],87%
COc1ccc(-c2cnc3c(-c4ccsc4)cnn3c2)cc1,residual activity,[3],91%
same,residual activity,[4],95%
same,residual activity,[9],80%
same,residual activity,[10],87%
same,residual activity,[7],89%
same,residual activity,[8],76%
COc1ccc(Cl)cc1NC(=O)Nc1cc(C)nc2ccccc12,residual activity,[3],86%
same,residual activity,[4],77%
same,residual activity,[5],75%
same,residual activity,[6],86%
same,residual activity,[9],88%
same,residual activity,[10],89%
COc1ccc(COc2ccc(Cc3cnc(N)nc3N)cc2OC)cc1,residual activity,[4],71%
c1ccc(-c2cnc(Nc3ccc(OCCN4CCCC4)cc3)s2)cc1,residual activity,[2],104%
same,residual activity,[5],113%
same,residual activity,[9],64%
same,residual activity,[10],20%
same,residual activity,[7],61%
same,residual activity,[8],12%
COc1cc2c(cc1OC)-c1n[nH]c(Nc3cccc(F)c3)c1C2,residual activity,[2],99%
same,residual activity,[3],73%
same,residual activity,[4],48%
same,residual activity,[5],108%
same,residual activity,[9],47%
same,residual activity,[10],11%
same,residual activity,[7],74%
same,residual activity,[8],42%
NC(=O)c1cccc(-c2cc(Nc3ccc(OC(F)(F)F)cc3)ncn2)c1,residual activity,[9],74%
same,residual activity,[10],75%
COc1ccc2c(c1)c(C1=C(c3c[nH]c4ccccc34)C(=O)NC1=O)cn2CCCN(C)C,residual activity,[2],135%
same,residual activity,[3],75%
same,residual activity,[4],53%
same,residual activity,[5],102%
same,residual activity,[6],75%
same,residual activity,[9],54%
same,residual activity,[10],26%
same,residual activity,[8],61%
O=C1Nc2ccccc2/C1=C\c1c(Cl)[nH]c2ccccc12,residual activity,[2],85%
same,residual activity,[4],74%
same,residual activity,[9],77%
same,residual activity,[10],30%
NC(=O)c1ccc(-c2nc(-c3ccc4c(c3)OCCO4)c(-c3ccccn3)[nH]2)cc1,residual activity,[3],96%
same,residual activity,[4],89%
same,residual activity,[9],73%
same,residual activity,[10],70%
O=C1NC(=O)C(c2cn(CCCn3ccnc3)c3ccccc23)=C1Nc1ccccc1,residual activity,[3],77%
same,residual activity,[4],51%
same,residual activity,[5],104%
same,residual activity,[6],39%
same,residual activity,[8],47%
Nc1ncnc2c1cnn2-c1ccccc1,residual activity,[2],92%
same,residual activity,[3],89%
same,residual activity,[4],88%
same,residual activity,[6],79%
same,residual activity,[9],95%
same,residual activity,[10],73%
same,residual activity,[8],99%
O=c1cc(N2CCOCC2)oc2c(-c3ccccc3)cccc12,residual activity,[10],72%
Nc1nc(Nc2ccc(S(N)(=O)=O)cc2)nn1C(=O)c1c(F)cccc1F,residual activity,[5],73%
same,residual activity,[6],64%
same,residual activity,[7],107%
same,residual activity,[8],80%
N#Cc1c(NC(=O)c2cccc3ccccc23)sc2c1CCCC2,residual activity,[2],88%
same,residual activity,[3],100%
same,residual activity,[4],92%
same,residual activity,[9],87%
same,residual activity,[10],91%
same,residual activity,[7],95%
same,residual activity,[8],93%
COc1cc2nccc(Oc3ccc(NC(=O)Nc4cc(C)on4)c(Cl)c3)c2cc1OC,residual activity,[2],67%
same,residual activity,[3],99%
same,residual activity,[5],62%
same,residual activity,[6],20%
same,residual activity,[10],80%
same,residual activity,[7],71%
same,residual activity,[8],21%
COc1ccc(CNC(=O)Nc2ncc([N+](=O)[O-])s2)cc1,residual activity,[4],76%
O=c1c(-c2ccc(F)cc2)c(-c2ccncc2)[nH]n1-c1ccc(Cl)cc1,residual activity,[6],102%
same,residual activity,[8],55%
